According to PubChem BioAssay (NCI):
The panel holds about 79,000 compounds, 15% with a hit somewhere; the sample as a whole holds those more often. Rule as the data show it: active = growth inhibition above about 70%; inactive = the rest.

Legend:
[1] = NCI Yeast Anticancer Drug Screen. Data for the rad50 strain (AID 155);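 also: 0% = growth of vehicle-only cultures of the same strain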; conditions: S. cerevisiae rad50 strain growth inhibition; at 50.0 µM; hits give high values
Method in brief: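 Genetically altered yeast (DNA repair pathway); compound treatment; growth inhibition vs vehicle ctrl.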

[2] = NCI Yeast Anticancer Drug Screen. Data for the mec2-1 strain (AID 157); conditions: S. cerevisiae mec2-1 strain, at 50.0 µM, hits give high values
Method in brief: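 Readout is yeast growth inhibition, normalised to vehicle-treated controls, in the mec2-1 strain exposed to compound.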

[3] = NCI Yeast Anticancer Drug Screen. Data for the sgs1 mgt1 strain (AID 161);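 also: 0% = growth of cultures given vehicle only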; conditions: S. cerevisiae sgs1 mgt1 strain, at 50.0 µM, hits give high values
Method in brief: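 Compounds are added to genetically altered yeast, and growth is compared with cultures given vehicle alone to give percent inhibition.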

[4] = NCI Yeast Anticancer Drug Screen. Data for the cln2 rad14 strain (AID 165);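 also: 0% = growth equal to vehicle treated cultures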; conditions: S. cerevisiae cln2 rad14 strain, at 50.0 µM, hits give high values
Method in brief: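 Relative to vehicle controls, growth inhibition of compound-treated cln2 rad14 yeast was recorded.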

[5] = NCI Yeast Anticancer Drug Screen. Data for the bub3 strain (AID 167); conditions: S. cerevisiae bub3 mutant strain, at 50.0 µM, hits give high values
Method in brief: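 Yeast carrying a defined mutation is treated with each compound, and growth is compared with that of vehicle-exposed cells to give inhibition.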

[6] = NCI Yeast Anticancer Drug Screen. Data for the mlh1 rad18 strain (AID 175); conditions: S. cerevisiae mlh1 rad18 strain growth inhibition; at 50.0 µM; hits give high values
Method in brief: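 Test agents were incubated with a yeast strain of defined genotype (DNA damage repair defect). Inhibition of growth was derived by comparison with vehicle-exposed cultures.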

Measured: growth inhibition

C=CCSc1nc2c(=O)[nH]cnc2n1C1OC(CO)C(O)C1O (stereo unspecified)
inactive: [1] -7.35% | [2] 4% | [3] -3.1% | [4] -0.35% | [5] -8.1% | [6] -12.7%

Cc1cc(N2CCCCC2)nc(N2CCCCC2)c1C#N
inactive: [1] -4.2% | [2] -20.2% | [3] 27.7% | [4] 14.6% | [5] 35.9% | [6] 13.8%

O=C(CN1C(=O)CC(NC(=O)OCc2ccccc2)C1=O)NCC(=O)Oc1ccc([N+](=O)[O-])cc1 (stereo unspecified)
inactive: [1] 31.6% | [2] 20.9% | [3] 26.9% | [4] 7.7% | [5] 4% | [6] 22.1%

O=C(c1cccc([N+](=O)[O-])c1)N1CCOCC1
inactive: [1] -2.65% | [2] -10% | [3] 1.45% | [4] -36.4% | [5] 3.7% | [6] 14.1%

OCC1CCCCCCC1
inactive: [1] -4.25% | [2] -19.7% | [3] -3.15% | [4] 18.4% | [5] -3.65% | [6] -10.4%

O=c1oc2ccccc2cc1-n1nnc2cc([N+](=O)[O-])ccc21
inactive: [1] 39% | [2] 24.1% | [3] 25.8% | [4] -25.6% | [5] 12.8% | [6] 26.8%

O=C(O)CCC(=O)c1ccc2c3c(cccc13)CC2
inactive: [1] 22.6% | [2] 0.9% | [3] 15.2% | [4] 46% | [5] 21.5% | [6] 36%

C=C(C)[C@@H]1CC[C@@H](C)C[C@H]1O
inactive: [1] 9% | [2] -11.8% | [3] -1.55% | [4] 13.8% | [5] 9.95% | [6] -1.65%

CC(=O)CCCCCCCCCCCCCC(C)=O
inactive: [1] -18.1% | [2] -5.1% | [3] -21.1% | [4] -10.8% | [5] 6.25% | [6] -6%

O=c1c2ccccc2ncn1C1OC(CO)C(O)C1O (stereo unspecified)
inactive: [1] 17.6% | [2] -19.1% | [3] -13.9% | [4] 4.95% | [5] 6.95% | [6] -2.05%

COC(Cc1cc(C(O)(c2ccc(C(C)(C)C)cc2)c2cc(CC(OC)(c3cc(C(OC)(c4ccc(C(C)(C)C)cc4)c4ccc(C(C)(C)C)cc4)c(C)cc3C)c3cc(C(OC)(c4ccc(C(C)(C)C)cc4)c4ccc(C(C)(C)C)cc4)c(C)cc3C)c(C)cc2C)c(C)cc1C)(c1cc(C(OC)(c2ccc(C(C)(C)C)cc2)c2ccc(C(C)(C)C)cc2)c(C)cc1C)c1cc(C(OC)(c2ccc(C(C)(C)C)cc2)c2ccc(C(C)(C)C)cc2)c(C)cc1C
inactive: [1] -2.75% | [2] -1.25% | [3] 9.05% | [4] -30.6% | [5] 5.55% | [6] 23.6%

CNc1ccc([N+](=O)[O-])cn1
inactive: [1] 19.9% | [2] -13.4% | [3] 31.6% | [4] 8.75% | [5] 19.9% | [6] 4.15%

CC(C)CC(CN(C)C)C(=O)/C=C/c1ccccc1 (stereo unspecified)
inactive: [1] 18.2% | [2] -2.25% | [3] 19.4% | [4] -6.95% | [5] 11.8% | [6] 22.1%

COc1ccc(OC)c(NC(=O)C(=O)NNC(=O)c2sc(NNC(C)=O)nc2C)c1
inactive: [1] 66.7% | [2] 28.8% | [3] 47.4% | [4] 26.5% | [5] 61% | [6] 30.8%

CCCCCC(=O)C(C)=O
inactive: [1] -22.8% | [2] -5.9% | [3] -0.9% | [4] -20.8% | [5] -20.8% | [6] -12.2%

Cc1ccc(S(=O)(=O)N2CCC2c2ccccc2)cc1 (stereo unspecified)
inactive: [1] 4.55% | [2] -3.8% | [3] -17.9% | [4] -3.85% | [5] -17.9% | [6] -24.9%

CCC(O)(c1ccccc1)C(OC)c1ccccc1 (stereo unspecified)
inactive: [1] 15.3% | [2] 5.35% | [3] 14.5% | [4] 7.25% | [5] -0.35% | [6] 21.1%

CCCCSCCO
inactive: [1] -0.65% | [2] -0.2% | [3] -4% | [4] -12.4% | [5] -4.4% | [6] 0.7%

O=C(CCC(=O)Nc1cc(Cl)ccc1Cl)CC(=O)c1ccc([N+](=O)[O-])cc1
inactive: [1] 10.1% | [2] 28.9% | [3] 4.35% | [4] 13.8% | [5] -2% | [6] 40.4%

CCOC(=O)C(CCC#N)(CCC#N)C(C)=O
inactive: [1] -8.5% | [2] -1.65% | [3] -4.7% | [4] -64.8% | [5] 0.15% | [6] 15.1%

O=C1NC(=O)C2CCC12 (stereo unspecified)
inactive: [1] 1.95% | [2] -4.2% | [3] 1.45% | [4] -20.7% | [5] 8.95% | [6] 18.2%

C1=CCSC(Nc2ccccc2)=NC1
inactive: [1] 7.65% | [2] 3.35% | [3] -7.05% | [4] -2.6% | [5] 0.75% | [6] -5.85%

CC(C)CCNc1ncnc2[nH]ncc12
inactive: [1] -16.5% | [2] -31.7% | [3] -26.2% | [4] -35.1% | [5] -13.8% | [6] -18.4%

C/C=C(/C)c1ccccc1
inactive: [1] -5.1% | [2] 1.8% | [3] -1.1% | [4] 10.4% | [5] 4.55% | [6] 24.6%

c1ccc(-c2nc3ccccc3o2)cc1
inactive: [1] 31.3% | [2] 21.4% | [3] 26.9% | [4] 4.25% | [5] 27.4% | [6] 37.4%

Cc1cc(O)ccc1N=Nc1ccc(S(=O)(=O)O)cc1
inactive: [1] -26.8% | [2] -10.2% | [3] -10.6% | [4] 2.55% | [5] 4.55% | [6] -12.5%

CC(=O)Oc1cccc(C)c1
inactive: [1] -20.6% | [2] -4.75% | [3] -18.8% | [4] -28.4% | [5] -13.2% | [6] -5.65%

CC1=CC(C)(C)SC(=S)N1
inactive: [1] 24.9% | [2] 5.3% | [3] 19.8% | [4] -60.6% | [5] -3.35% | [6] 29.3%

[N-]=[N+]=Nc1ccc(-c2nc(N)nc(N)n2)cc1
inactive: [1] 11.8% | [2] 0.35% | [3] -2.55% | [4] -4.75% | [5] 6.9% | [6] 15.2%

CCCCCC(=O)OCCOC
inactive: [1] -3.4% | [2] -15.2% | [3] -8.45% | [4] -46% | [5] -38.1% | [6] -13.7%

CC1=CCCC(C)(C)C1/C=C\C(C)=N\Nc1ccc([N+](=O)[O-])cc1[N+](=O)[O-] (stereo unspecified)
inactive: [1] 0.55% | [2] -3.3% | [3] -12.3% | [4] -33.9% | [5] -0.15% | [6] 6.3%

CC(=O)c1ccc(N=C2C=CC(=O)O2)cc1
inactive: [1] 6.85% | [2] -14.9% | [3] -11.1% | [4] -21.5% | [5] -4.65% | [6] 7.65%

CN(C)c1nc(OC2C(C3COC(C)(C)O3)OC3OC(C)(C)OC32)nc(N(C)C)n1 (stereo unspecified)
inactive: [1] 36.9% | [2] -9.65% | [3] 9.65% | [4] 26% | [5] -4.35% | [6] 2.15%

O=C(O)CC1C(=O)OC2C3COC(=O)c4cc(O)c(O)c(O)c4-c4c(cc(O)c(O)c4O)C(=O)OC2C(OC(=O)c2cc(O)c(O)c4c2C1C(O)C(=O)O4)C(OC(=O)c1cc(O)c(O)c(O)c1)O3 (stereo unspecified)
inactive: [1] 24.4% | [2] 2.8% | [3] 22.4% | [4] 5.15% | [5] 35.5% | [6] -6.15%

Cn1c(=O)c2cc(O)cnc2n(C)c1=O
inactive: [1] 4.8% | [2] -5.8% | [3] 0.3% | [4] -14.7% | [5] -7.35% | [6] -3%

CCSC(SCC)C(NC(C)=O)C(OC(C)=O)C(OC(C)=O)C(COC(C)=O)OC(C)=O (stereo unspecified)
inactive: [1] 23.4% | [2] -3.25% | [3] -0.2% | [4] 8.25% | [5] -2.7% | [6] 10.6%
